High-throughput results as filed in PubChem BioAssay.
Sampled rows, rich in hits. Any-hit rate of the full collection: about 3.6%.
Autofluor counter: flagged as autofluorescent in microsphere protease counterscreen | fluorescence intensity (concentration not given with the values) | compound autofluorescence counterscreen, microsphere flow cytometry; active compounds read high | AID 624483 | actives 3.1% (n = 360,000); in the data active = fluorescence intensity above about 16000; inconclusive = no clear call, values can overlap the other calls
Anthrax LF inh2: anthrax lethal factor protease inhibition; P15917; multiplex microsphere protease cleavage assay, LF; inhibition, % at 10 µM; actives 0.12% (n = 360,000); also: plate controls were buffer without enzyme for full effect and enzyme alone for no effect
BoNT F protease: blocks Botulinum neurotoxin F light chain protease; Multiplex microsphere protease cleavage assay, flow cytometry; actives 0.22% (n = 360,000); inhibition, % at 10 µM; in the data active = inhibition above about 35%, passing the limit was not always enough; inconclusive = no clear call, values can overlap the other calls; also: plate controls were buffer without enzyme for full effect and enzyme alone for no effect
MazEF act: MazEF (E. coli) toxin RNase activation | P0AE70 | activation, % at 20 µM | AID 504720 | actives 0.32% (n = 350,000) | FAM/BHQ RNA-DNA oligo cleavage fluorescence, 5 h; in the data active = activation above about 50%
Target sequence (P0AE70 whole entry, looked up): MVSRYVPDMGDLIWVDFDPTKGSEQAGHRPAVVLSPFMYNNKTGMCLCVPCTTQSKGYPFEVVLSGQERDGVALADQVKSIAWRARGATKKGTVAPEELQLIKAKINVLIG
BoNT-A LC inh2: blocks Botulinum neurotoxin A light chain protease; AID 588499; multiplex microsphere protease substrate cleavage, flow cytometry; inhibition, % at 10 µM; actives 0.17% (n = 360,000); also: plate controls were buffer without enzyme for full effect and enzyme alone for no effect
An asterisk follows results filed as active; ? = inconclusive; . = no result given. Rule as the data show it, unless noted: active = inhibition above about 30%; inconclusive = no clear call, values can overlap the other calls; inactive = below that.

SMILES | Autofluor counter | Anthrax LF inh2 | BoNT F protease | MazEF act | BoNT-A LC inh2
COc1cc(CNc2ncnc3c2ncn3[C@H]2CN(Cc3cccc(C(F)(F)F)c3)C[C@@H](CO)O2)cc(OC)c1OC | 3797 | -2 | -4 | . | 0
CN(C(=O)COC(=O)c1ccc(-c2ccc(O)cc2)cc1)C1CCS(=O)(=O)C1 (configuration not stated) | 3944 | -4 | 5 | -6 | 0
CCOc1ncnc2c1oc1nc(CC(C)C)c3c(c12)CC(C)(C)OC3 | 19881* | 0 | 3 | 5 | 2
N/C(=N\OC(=O)c1ccc(Cl)c(Cl)c1)c1ccccn1 | 9865 | -2 | 2 | 3 | 0
CC(C)(C)C1CCC(=O)N(CCOc2ccccc2)CC1 (configuration not stated) | 3137 | -1 | -5 | -2 | 0
OC[C@@H](O)C(O)[C@@H](O)CO (some centres not stated) | 5688 | -16 | 1 | . | 0
COCCCNC(=O)C1C2C=CC3(CN(Cc4ccc(C)cc4)C(=O)C13)O2 (configuration not stated) | 23422* | -2 | -1 | 2 | -1
O=C(c1ccco1)N(Cc1cccc(Cl)c1)C1CCS(=O)(=O)C1 (configuration not stated) | 5037 | -2 | 10 | 16 | 1
CCn1c(CSc2nc3ccccc3s2)nnc1SCC(=O)OC(C)(C)C | 16941* | -2 | -6 | -1 | -3
CC1CN(C2CCN(C(=O)c3ccccc3)CC2)CC(C)O1 (configuration not stated) | 16799* | -2 | 1 | 4 | 0
COc1ccc(S(=O)(=O)N2CCC3(CC2)OCCN3S(=O)(=O)c2cccs2)cc1OC | 20013* | -16 | -85 | 5 | -63
COc1cccc(C(c2cccc(OC)c2)c2ccccc2C(=O)O)c1 | 2985 | -10 | 2 | -3 | 0
CSc1ncc(C(=O)Nc2ccccc2C)c(C)n1 | 3901 | -11 | 9 | 0 | 1
Cc1cc2nc(-c3nnnn3-c3c(C)cccc3C)c(=O)[nH]c2cc1C | 5874 | 14 | 12 | . | 13
CCc1nc2c(OCCC3CCCCC3)cccn2c1N(C)C(=O)c1cccs1 | 3583 | 4 | -2 | . | 0
O=C(Oc1coc(CSc2nnc(NC(=O)C3CC3)s2)cc1=O)c1ccccc1 | 2569 | 1 | 0 | 1 | 63*
Oc1ccc2oc3c(c2c1/C=N/n1cnnc1)CCCC3 | 21898* | -1 | -11 | 0 | ?
O=C(Nc1ccc(Cl)c(C(F)(F)F)c1)C1CCCN(S(=O)(=O)c2cnc[nH]2)C1 (configuration not stated) | 20180* | -3 | -4 | -1 | -1
CN(C)c1ccc(C(=O)Nc2cc(C(F)(F)F)ccc2-n2cncn2)cc1 | 4135 | -6 | ? | 3 | 0
Cc1c(NC(=O)CSc2nnnn2-c2ccc(O)cc2)c(=O)n(-c2ccccc2)n1C | 23720* | -2 | -4 | 1 | ?
COc1ccc2[nH]c(=O)c(CN(C)C(=O)c3ccncc3)cc2c1 | 20262* | 0 | -3 | -2 | -2
O=C(NCC1CCCO1)c1cccs1 (configuration not stated) | 17278* | 0 | -7 | 1 | ?
CCOC(=O)NC1(NC(C)C)Oc2ccccc2O1 | 5640 | -6 | -45 | -15 | -3
CC(=O)Nc1ccc(-c2nnc(SCC(=O)c3ccc4c(c3)Cc3ccccc3-4)n2C)cc1 | 9297 | -3 | 1 | -6 | 1
CCC(NC(=O)NCc1ccc2c(c1)OCO2)(C(F)(F)F)C(F)(F)F | 16887* | 1 | 18 | 6 | ?
SMILES | Autofluor counter | Anthrax LF inh2 | BoNT F protease | MazEF act | BoNT-A LC inh2
COCCn1c(=S)[nH]c2cc(C(=O)NCCCN3CCOCC3)ccc2c1=O | 22856* | 0 | -2 | -5 | -2
CC(OC(=O)c1cnccn1)C(=O)c1ccccc1 (configuration not stated) | 5857 | 5 | -12 | -2 | -5
CCOCCCNc1ncnc2c1[nH]c1ccccc12 | 3493 | 0 | -5 | 6 | 0
CC(=O)N1CCc2cc(S(=O)(=O)NC(CC(C)C)C(=O)N3CCn4c3nc3ccccc34)ccc21 (configuration not stated) | 21252* | 1 | -2 | -6 | 1
CC1CCN(C(=O)CCc2nc3cc(S(=O)(=O)N(C)C)ccc3n2C)CC1 | 20932* | 1 | -4 | 10 | ?
c1csc(-c2nnc(Cc3cccc4ccccc34)o2)c1 | 23714* | -3 | -6 | -5 | ?
CCn1cc(Cl)c(C(=O)Nc2c(C)nn(Cc3c(F)c(F)c(F)c(F)c3F)c2C)n1 | 4843 | 4 | 10 | 2 | 3
Oc1ccccc1C1N=C(c2ccccc2)NC(c2ccccc2)=N1 | 22671* | 0 | 0 | 6 | 1
CCN1C(=O)[C@H]2[C@@H](c3ccc(C)cc3)N[C@]3(CCCN(Cc4ccco4)C3=O)[C@H]2C1=O | 3795 | 5 | -7 | 6 | 0
COc1ccccc1NC(=O)Nc1ncccc1C | 22096* | 0 | 1 | 3 | 2
